# Reference: ChEMBL document CHEMBL1201862, “PubChem BioAssay data set” (2004)
# The whole screen tested about 54,000 sequences, of which about 4,600 (8.5%) were called active. Rule as the data show it: active = GI50 up to about 1.1 µM and inactive = higher. What follows is part of a selection rich in actives, with near analogues and random picks from the rest. Potency and affinity values are given separately.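 Each compound was tested at five concentrations against cells in 96-well plates for 48 hours. Here, GI50 denotes the concentration required for 50% inhibition of growth.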
# Test system: LOX IMVI
# Experiment: NCI tumour cell line growth inhibition, 48 h
row,Substance,GI50 [µM]
1,"CISPLATIN, CHEMBL11359",1.41
2,"[Bis(aminomethyl)dimethylsilane]tetrachloroplatinum(IV), CHEMBL2146190",7.48
3,"cis-Bis[[(trimethylsilyl)methyl]amino]tetrachloroplatinum(IV), CHEMBL2146191",5.48
4,"[Bis(aminomethyl)ethylmethylsilane]tetrachloroplatinum(IV), CHEMBL2146192",7.41
5,"[Bis(aminomethyl)tetramethylenesilane]tetrachloropaltinum(IV), CHEMBL2146189",3.26
6,"[Bis(aminomethyl)pentamethylenesilane]dichloropaltinum(II), CHEMBL2146202",0.889
7,"[Bis(aminomethyl)dimethylsilane]dichloroplatinum (II), CHEMBL2146201",38.6
8,"[Bis(aminomethyl)pentamethylenesilane]tetrachloropaltinum(IV), CHEMBL2146204",0.74
9,"[Bis(aminomethyl)tetramethylenesilane]dichloropaltinum(II), CHEMBL2146205",22.3
10,"mu-(1,7-nanodiamine-N,N')bis-(cis-aminedichloroplatimum (II)), CHEMBL2146215",12.6
